Results reported in PubChem BioAssay (Tox21).
Results filed as inconclusive are left out. Active and inactive are the calls of the source. Calls follow the shape of the dose curve; as a rule, active = well fitted curve in the direction sought with a large enough effect in the repeat runs; inconclusive = weak or mixed curves; inactive = no such curve, though single readings can be large; an effect the other way counts as inactive or inconclusive.

Legend:
[1] = biological target: Cytochrome P450 2D6 (Homo sapiens) (UniProt P10635); assay: Cytochrome P450 Family 2 Subfamily D Member 6 (CYP2D6) small molecule antagonists: luciferase reporter qHTS assay (AID 1671196); conditions: P450-Glo CYP2D6 enzyme assay, luciferin luminescence, 1 h; series mostly up to 115 µM; also: potency is read from the fitted curve at half-maximal effect
In short: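 CYP2D6 enzyme–substrate mix was held with compound for 10 min at room temperature, then NADPH regeneration solution was added and the reaction ran 1 h at room temperature. Luciferin product was detected by luminescence after 20 min with detection reagent.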

[2] = biological target: Cytochrome P450 2C9 (Homo sapiens) (UniProt P11712); assay: Cytochrome P450 Family 2 Subfamily C Member 9 (CYP2C9) small molecule antagonists: luciferase reporter qHTS assay (AID 1671198); conditions: P450-Glo CYP2C9 enzyme assay, luciferin luminescence; series mostly up to 115 µM
In short: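 CYP2C9 activity was measured with a P450-Glo proluciferin substrate. Enzyme–substrate mix was held with compound for 10 min at room temperature, then NADPH regeneration solution was added for 1 h at 37C. Luciferin product was read as luminescence.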

[3] = biological target: Voltage-gated inwardly rectifying potassium channel KCNH2 (Homo sapiens) (UniProt Q12809); assay: Human Ether-a-go-go-Related Gene (hERG) channel small molecule antagonists: fluorescence cell-based qHTS assay (AID 1671200); conditions: hERG-U2OS cells, FluxOR thallium flux fluorescence; series mostly up to 76.8 µM;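 also: hERG-expressing U2OS cells given a thallium stimulus after FluxOR II dye loading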
In short: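 U2OS cells expressing the channel were plated at 1000 cells/well, incubated overnight at 37 C, then loaded with FluxOR II thallium-sensitive dye for 1 h at room temperature in the dark, with a further 10 min at room temperature before stimulation.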

[4] = biological target: Cytochrome P450 3A4 (Homo sapiens) (UniProt P08684); assay: Cytochrome P450 Family 3 Subfamily A Member 4 (CYP3A4) small molecule antagonists: luciferase reporter qHTS assay (AID 1671201); conditions: P450-Glo CYP3A4 enzyme, luciferin luminescence, 1 h; series mostly up to 115 µM
In short: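 P450-Glo CYP3A4 system with proluciferin substrate; compounds preincubated 10 min RT with enzyme-substrate mix, then NADPH regeneration added for 1 h RT. Detection reagent 20 min, luminescence read as relative luminescence units.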

[5] = biological target: Cytochrome P450 1A2 (Homo sapiens) (UniProt P05177); assay: Cytochrome P450 Family 1 Subfamily A Member 2 (CYP1A2) small molecule antagonists: luciferase reporter qHTS assay (AID 1671199); conditions: P450-Glo CYP1A2 enzyme, luciferin luminescence, 1 h; series mostly up to 53 µM
In short: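 Human CYP1A2 activity measured with a P450-Glo proluciferin substrate; compounds in DMSO preincubated 10 min at room temperature with enzyme-substrate mix, then NADPH regeneration system added for 1 h. Luciferin detection reagent, 20 min, luminescence read.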

Measured: Potency
Also: nearly all actives have a fitted effect of over 50% in size.

Cytochrome P450 2C9 (Homo sapiens), sequence (P11712 whole entry, looked up): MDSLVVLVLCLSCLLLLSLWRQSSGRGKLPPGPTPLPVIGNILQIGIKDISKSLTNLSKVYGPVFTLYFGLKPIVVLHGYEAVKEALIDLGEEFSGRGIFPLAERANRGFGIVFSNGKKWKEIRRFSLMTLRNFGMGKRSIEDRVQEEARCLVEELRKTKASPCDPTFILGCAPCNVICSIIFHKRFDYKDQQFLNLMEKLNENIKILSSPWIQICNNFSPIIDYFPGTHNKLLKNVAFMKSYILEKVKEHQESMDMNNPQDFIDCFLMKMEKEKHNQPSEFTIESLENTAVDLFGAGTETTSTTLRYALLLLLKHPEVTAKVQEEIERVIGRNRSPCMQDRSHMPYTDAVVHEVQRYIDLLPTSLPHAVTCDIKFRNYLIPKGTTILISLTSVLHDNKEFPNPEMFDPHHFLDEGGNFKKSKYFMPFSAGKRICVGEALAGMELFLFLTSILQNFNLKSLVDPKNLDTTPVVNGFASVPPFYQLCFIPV
Cytochrome P450 2D6 (Homo sapiens), sequence (P10635 whole entry, looked up): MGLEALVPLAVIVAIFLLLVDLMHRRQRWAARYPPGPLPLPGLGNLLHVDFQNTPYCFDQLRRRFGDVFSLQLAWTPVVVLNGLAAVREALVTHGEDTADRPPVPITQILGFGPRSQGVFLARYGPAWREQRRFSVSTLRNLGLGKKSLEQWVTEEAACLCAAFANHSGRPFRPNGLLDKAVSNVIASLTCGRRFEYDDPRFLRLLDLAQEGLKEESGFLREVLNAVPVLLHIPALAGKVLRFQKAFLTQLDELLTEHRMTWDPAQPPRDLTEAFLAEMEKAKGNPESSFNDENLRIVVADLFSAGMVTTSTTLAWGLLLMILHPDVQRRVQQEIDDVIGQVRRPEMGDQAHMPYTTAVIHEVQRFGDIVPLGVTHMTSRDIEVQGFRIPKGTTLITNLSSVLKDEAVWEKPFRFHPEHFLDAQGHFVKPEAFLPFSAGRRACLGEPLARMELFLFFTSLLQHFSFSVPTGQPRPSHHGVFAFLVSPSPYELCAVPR
Cytochrome P450 3A4 (Homo sapiens), sequence (P08684 whole entry, looked up): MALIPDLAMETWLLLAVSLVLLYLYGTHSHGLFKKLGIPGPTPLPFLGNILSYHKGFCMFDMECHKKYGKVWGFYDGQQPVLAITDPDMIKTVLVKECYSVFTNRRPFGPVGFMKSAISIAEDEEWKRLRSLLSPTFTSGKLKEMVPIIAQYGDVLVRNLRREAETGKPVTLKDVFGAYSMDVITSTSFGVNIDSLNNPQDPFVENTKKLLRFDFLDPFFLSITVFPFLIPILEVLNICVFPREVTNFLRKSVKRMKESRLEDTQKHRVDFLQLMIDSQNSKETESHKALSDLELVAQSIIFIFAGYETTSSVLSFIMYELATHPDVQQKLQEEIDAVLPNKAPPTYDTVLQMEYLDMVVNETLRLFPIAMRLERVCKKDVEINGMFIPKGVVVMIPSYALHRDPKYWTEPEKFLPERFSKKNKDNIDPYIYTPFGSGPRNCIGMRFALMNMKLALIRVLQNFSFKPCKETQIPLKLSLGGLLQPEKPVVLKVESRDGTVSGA
Voltage-gated inwardly rectifying potassium channel KCNH2 (Homo sapiens), sequence (Q12809 whole entry, looked up): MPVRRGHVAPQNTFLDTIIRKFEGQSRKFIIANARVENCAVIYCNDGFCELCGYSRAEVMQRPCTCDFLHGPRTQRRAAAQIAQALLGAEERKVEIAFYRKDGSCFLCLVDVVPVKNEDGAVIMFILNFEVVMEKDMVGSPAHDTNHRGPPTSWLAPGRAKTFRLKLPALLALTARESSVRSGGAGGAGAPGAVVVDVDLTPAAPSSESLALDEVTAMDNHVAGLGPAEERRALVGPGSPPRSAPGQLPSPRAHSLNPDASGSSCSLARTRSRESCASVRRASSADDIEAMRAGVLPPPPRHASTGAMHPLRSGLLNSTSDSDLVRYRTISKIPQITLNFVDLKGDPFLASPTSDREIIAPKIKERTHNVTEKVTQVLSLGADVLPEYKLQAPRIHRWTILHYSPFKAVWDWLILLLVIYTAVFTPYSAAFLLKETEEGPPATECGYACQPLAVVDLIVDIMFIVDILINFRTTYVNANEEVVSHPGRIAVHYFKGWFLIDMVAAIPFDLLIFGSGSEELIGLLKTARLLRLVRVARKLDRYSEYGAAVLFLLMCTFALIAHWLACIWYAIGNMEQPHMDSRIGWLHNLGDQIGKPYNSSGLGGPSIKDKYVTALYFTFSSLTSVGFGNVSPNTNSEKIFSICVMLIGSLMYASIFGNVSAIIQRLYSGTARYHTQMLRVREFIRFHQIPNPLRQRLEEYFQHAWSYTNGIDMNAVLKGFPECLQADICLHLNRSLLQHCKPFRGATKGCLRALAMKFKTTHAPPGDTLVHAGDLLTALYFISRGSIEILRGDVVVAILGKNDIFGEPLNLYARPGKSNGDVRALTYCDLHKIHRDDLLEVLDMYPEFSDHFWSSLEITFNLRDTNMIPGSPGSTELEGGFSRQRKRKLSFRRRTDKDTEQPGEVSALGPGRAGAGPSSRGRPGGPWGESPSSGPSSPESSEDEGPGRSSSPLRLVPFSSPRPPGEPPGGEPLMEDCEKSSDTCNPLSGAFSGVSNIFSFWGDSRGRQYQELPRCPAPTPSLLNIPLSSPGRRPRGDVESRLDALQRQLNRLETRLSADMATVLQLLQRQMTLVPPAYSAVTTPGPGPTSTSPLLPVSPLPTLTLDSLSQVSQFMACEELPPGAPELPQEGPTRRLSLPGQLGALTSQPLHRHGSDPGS
Cytochrome P450 1A2 (Homo sapiens), sequence (P05177 whole entry, looked up): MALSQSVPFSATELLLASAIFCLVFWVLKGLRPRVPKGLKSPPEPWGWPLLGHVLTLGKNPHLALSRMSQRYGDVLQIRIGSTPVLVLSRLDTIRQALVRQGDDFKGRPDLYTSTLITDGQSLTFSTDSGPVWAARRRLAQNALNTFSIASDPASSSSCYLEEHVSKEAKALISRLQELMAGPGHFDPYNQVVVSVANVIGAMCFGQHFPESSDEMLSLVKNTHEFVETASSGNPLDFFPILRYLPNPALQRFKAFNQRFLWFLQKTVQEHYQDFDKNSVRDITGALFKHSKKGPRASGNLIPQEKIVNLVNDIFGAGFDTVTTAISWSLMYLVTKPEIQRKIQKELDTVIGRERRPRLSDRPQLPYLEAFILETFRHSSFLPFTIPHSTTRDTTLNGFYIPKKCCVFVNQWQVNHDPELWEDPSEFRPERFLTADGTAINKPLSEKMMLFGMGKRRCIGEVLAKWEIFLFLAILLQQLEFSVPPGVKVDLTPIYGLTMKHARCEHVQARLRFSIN

CCC1(CO)COCOC1
inactive: [1] | [2] | [3] | [4]

FC(F)(F)c1ccccc1Cl
inactive: [2] | [3]
active: [1] 46 µM

CCC(C)COC(C)=O (stereo unspecified)
inactive: [1] | [2] | [3] | [4]

CCn1cc(C(=O)O)c(=O)c2cc(F)c(N3CCNCC3)cc21
inactive: [1] | [2] | [5] | [3] | [4]
